Data published in ChEMBL document CHEMBL3988442, “University of Dundee, Small-Polar-MMV Screening Library” (2021).
For some assays here: Potency and affinity values are given separately.

What was measured:
Parameters in all cases: scale not given: direction of the effect not stated beside the values
[1] = molecular target: Protein translocase subunit SecA (Escherichia coli (strain K12)) (UniProt P10408); assay: Assay to Identify E. coli SecA ATPase Inhibitors; type: functional; details: 30 µM
[2] = molecular target: T1, Ubiquitin-activating enzyme e1, putative (Leishmania donovani (strain BPK282A1)) (UniProt E9BSI1); assay: Leishmania donovani Ubiquitin Activating Enzyme (LdE1); type: functional; details: 30 µM
T1 sequence (whole entry): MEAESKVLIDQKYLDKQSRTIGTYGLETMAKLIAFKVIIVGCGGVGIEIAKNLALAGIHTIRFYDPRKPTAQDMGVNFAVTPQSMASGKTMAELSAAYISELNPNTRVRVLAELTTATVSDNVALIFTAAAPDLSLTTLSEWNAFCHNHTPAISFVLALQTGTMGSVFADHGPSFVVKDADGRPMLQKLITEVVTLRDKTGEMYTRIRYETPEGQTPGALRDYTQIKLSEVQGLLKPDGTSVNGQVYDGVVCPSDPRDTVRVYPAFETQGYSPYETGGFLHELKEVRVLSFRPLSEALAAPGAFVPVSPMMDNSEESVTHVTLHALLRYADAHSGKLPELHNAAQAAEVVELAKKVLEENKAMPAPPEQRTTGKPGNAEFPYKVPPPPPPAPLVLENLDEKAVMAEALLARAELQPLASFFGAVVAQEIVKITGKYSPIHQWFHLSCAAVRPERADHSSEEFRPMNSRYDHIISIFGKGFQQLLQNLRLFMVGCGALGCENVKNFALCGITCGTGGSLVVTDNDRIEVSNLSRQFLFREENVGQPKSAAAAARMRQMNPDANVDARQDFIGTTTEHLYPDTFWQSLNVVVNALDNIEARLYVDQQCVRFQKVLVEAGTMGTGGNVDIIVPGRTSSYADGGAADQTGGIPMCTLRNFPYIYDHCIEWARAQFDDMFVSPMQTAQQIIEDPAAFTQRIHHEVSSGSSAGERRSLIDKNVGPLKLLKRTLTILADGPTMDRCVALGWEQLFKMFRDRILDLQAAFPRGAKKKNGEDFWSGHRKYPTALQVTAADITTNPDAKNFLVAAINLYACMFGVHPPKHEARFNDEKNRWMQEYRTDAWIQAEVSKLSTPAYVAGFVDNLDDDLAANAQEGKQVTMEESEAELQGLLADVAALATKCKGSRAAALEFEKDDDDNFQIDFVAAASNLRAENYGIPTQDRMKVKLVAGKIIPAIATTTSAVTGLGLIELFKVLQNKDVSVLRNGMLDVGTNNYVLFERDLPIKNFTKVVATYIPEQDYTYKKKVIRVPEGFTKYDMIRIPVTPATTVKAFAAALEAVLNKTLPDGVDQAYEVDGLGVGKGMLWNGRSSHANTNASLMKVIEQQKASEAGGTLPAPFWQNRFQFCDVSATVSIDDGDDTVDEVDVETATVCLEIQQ

[3] = molecular target: AMP-activated protein kinase, AMPK (Homo sapiens) (UniProt P54646+O43741+P54619+Q9UGJ0+Q9Y478+Q13131+Q9UGI9); assay: AMP-dependent Kinase enzyme assay. An in vitro enzyme assay that detects ADP turnover that is directly proportional to AMPK activity. This uses naive AMPK that is activated during the assay with MK-8722; type: functional; details: 30 µM
[4] = molecular target: Sialic acid-binding Ig-like lectin 9 (Homo sapiens) (UniProt Q9Y336); assay: Hs-Siglec9 ALPHAscreen SOP 20170721; details: 10 µM
Chain of Sialic acid-binding Ig-like lectin 9 (Homo sapiens) (Q9Y336 whole entry): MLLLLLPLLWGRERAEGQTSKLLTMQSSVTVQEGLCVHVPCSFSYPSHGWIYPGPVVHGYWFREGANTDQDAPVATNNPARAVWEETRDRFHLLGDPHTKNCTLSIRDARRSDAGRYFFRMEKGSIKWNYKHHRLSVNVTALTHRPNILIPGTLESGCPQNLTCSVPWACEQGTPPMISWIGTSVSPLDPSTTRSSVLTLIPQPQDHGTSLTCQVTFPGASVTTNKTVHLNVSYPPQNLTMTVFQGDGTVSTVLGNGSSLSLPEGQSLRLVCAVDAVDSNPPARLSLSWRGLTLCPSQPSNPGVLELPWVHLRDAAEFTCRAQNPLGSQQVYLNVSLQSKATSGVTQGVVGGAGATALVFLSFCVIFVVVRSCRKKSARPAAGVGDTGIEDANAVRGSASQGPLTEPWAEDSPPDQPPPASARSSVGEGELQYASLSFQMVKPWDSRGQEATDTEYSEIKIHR

Trypanosoma cruzi = assay: Trypanosoma cruzi phosphomannomutase and mannose-1-phosphate guanylyltransferase assay; type: functional; details: 10 µM
[5] = molecular target: T2, Arginase-2, mitochondrial (Homo sapiens) (UniProt P78540); assay: in vitro enzyme assay to detect the production of urea directly proportional to the activity of Arginase II; type: functional; details: 33.3 µM; note: in the data most compounds retested in dose-response had high values
T2 sequence (whole entry): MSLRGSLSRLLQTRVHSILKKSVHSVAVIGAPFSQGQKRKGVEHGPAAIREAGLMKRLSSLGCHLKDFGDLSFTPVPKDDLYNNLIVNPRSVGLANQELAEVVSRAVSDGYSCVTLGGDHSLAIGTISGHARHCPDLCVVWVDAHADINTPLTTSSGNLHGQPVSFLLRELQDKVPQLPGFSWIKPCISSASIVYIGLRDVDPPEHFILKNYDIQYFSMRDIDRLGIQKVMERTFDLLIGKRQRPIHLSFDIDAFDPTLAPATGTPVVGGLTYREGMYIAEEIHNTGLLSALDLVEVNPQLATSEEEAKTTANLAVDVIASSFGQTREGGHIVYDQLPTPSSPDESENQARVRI

[6] = molecular target: T3, Proteasome subunit beta (Trypanosoma cruzi) (UniProt O96673); assay: Trypanosoma cruzi proteasome chymotrypsin-like activity (TcProtChymo) assay.; note: in the data most compounds retested in dose-response had high values; type: functional; details: 9.37 µM
T3 sequence (whole entry): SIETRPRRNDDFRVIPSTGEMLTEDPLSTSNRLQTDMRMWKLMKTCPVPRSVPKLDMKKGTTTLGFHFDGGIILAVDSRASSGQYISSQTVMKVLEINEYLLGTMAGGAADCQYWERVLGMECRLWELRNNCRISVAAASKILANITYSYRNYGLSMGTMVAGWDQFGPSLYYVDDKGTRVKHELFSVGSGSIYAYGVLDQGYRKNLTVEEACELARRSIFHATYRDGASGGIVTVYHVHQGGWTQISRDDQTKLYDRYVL

Homo sapiens = species on record: Homo sapiens; assay: To identify inhibition of the IFN signalling (Jak-Stat) pathway via expression of an eGFP reporter gene under the control of an IFN-stimulated response element (ISRE) containing MxA promoter.; type: functional; details: 30 µM
[7] = molecular target: T4, Tyrosyl-tRNA synthetase, putative (Trypanosoma cruzi (strain CL Brener)) (UniProt Q4DSP6); assay: Trypanosoma cruzi tyrosyl tRNA synthetase (TcYRS) _High Tyrosine SOP; type: functional; details: 30 µM; note: in the data most compounds retested in dose-response had high values
T4 sequence (whole entry): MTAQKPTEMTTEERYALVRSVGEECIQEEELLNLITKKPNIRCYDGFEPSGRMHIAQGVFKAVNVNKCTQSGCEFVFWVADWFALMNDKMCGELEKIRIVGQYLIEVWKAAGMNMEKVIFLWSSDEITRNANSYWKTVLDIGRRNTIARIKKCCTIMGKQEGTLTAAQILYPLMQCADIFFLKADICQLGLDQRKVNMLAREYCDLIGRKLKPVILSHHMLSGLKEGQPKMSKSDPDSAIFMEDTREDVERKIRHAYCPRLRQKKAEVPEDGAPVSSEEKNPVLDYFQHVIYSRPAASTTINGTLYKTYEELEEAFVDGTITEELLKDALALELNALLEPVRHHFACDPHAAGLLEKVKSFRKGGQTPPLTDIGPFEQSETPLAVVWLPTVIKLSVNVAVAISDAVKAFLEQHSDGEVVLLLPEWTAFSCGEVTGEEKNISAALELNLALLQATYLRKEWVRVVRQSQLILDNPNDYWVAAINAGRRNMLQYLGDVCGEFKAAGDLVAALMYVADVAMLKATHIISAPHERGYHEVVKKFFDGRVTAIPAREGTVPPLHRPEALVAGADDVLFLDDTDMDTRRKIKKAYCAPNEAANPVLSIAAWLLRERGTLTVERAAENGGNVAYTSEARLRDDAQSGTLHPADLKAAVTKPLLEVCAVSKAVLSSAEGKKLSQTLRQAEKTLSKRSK

[8] = molecular target: T4, Tyrosyl-tRNA synthetase, putative (Trypanosoma cruzi (strain CL Brener)); assay: Trypanosoma cruzi tyrosyl tRNA synthetase (TcYRS) SOP; type: functional; details: 30 µM
[9] = molecular target: Chromo domain-containing protein 1 (Saccharomyces cerevisiae (strain ATCC 204508 / S288c) (Baker's yeast)) (UniProt P32657); assay: ScCHD-1 Enzyme Inhibition Assay; type: functional; details: 30 µM; note: in the data most compounds retested in dose-response had high values
Chain of Chromo domain-containing protein 1 (Saccharomyces cerevisiae (strain ATCC 204508 / S288c) (Baker's yeast)) (P32657 whole entry, the tested form may be a part): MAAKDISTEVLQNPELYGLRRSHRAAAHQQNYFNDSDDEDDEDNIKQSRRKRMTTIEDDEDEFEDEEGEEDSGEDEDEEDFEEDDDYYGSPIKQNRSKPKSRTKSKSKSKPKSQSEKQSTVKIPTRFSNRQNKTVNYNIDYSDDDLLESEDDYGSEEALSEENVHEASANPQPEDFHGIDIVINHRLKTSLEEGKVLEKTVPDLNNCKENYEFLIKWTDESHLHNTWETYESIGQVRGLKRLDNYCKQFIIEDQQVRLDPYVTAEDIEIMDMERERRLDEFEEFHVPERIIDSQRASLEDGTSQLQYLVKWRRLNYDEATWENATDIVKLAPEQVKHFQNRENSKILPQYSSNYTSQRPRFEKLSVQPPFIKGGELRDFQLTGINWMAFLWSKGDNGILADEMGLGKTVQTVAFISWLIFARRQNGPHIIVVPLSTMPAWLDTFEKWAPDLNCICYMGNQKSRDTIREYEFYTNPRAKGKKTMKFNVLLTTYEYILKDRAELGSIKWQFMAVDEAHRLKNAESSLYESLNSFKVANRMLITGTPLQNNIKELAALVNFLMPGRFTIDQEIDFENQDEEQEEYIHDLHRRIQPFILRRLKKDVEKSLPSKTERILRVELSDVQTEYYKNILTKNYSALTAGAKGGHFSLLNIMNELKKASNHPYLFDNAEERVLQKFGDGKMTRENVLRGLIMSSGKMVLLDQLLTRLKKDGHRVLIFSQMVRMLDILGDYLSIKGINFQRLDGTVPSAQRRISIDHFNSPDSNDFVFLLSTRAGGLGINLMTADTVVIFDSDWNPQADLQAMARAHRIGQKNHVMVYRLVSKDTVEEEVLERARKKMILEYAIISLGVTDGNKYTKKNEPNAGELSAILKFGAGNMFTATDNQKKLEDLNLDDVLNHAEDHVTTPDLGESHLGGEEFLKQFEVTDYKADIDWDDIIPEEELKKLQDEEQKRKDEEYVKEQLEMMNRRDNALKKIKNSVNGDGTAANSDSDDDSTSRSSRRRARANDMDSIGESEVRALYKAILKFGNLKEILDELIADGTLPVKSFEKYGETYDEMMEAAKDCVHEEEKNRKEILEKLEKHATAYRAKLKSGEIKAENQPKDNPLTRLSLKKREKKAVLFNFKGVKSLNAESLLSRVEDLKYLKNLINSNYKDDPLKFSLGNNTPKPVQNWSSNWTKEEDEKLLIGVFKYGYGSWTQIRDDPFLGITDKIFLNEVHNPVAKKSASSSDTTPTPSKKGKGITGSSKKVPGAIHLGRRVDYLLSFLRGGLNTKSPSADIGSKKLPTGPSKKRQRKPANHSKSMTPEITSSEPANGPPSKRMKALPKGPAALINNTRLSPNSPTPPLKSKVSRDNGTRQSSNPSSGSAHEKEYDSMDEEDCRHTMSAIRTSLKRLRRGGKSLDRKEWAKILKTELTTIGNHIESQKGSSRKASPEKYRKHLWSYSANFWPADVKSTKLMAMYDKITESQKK

Chain of Protein translocase subunit SecA (Escherichia coli (strain K12)) (P10408 whole entry): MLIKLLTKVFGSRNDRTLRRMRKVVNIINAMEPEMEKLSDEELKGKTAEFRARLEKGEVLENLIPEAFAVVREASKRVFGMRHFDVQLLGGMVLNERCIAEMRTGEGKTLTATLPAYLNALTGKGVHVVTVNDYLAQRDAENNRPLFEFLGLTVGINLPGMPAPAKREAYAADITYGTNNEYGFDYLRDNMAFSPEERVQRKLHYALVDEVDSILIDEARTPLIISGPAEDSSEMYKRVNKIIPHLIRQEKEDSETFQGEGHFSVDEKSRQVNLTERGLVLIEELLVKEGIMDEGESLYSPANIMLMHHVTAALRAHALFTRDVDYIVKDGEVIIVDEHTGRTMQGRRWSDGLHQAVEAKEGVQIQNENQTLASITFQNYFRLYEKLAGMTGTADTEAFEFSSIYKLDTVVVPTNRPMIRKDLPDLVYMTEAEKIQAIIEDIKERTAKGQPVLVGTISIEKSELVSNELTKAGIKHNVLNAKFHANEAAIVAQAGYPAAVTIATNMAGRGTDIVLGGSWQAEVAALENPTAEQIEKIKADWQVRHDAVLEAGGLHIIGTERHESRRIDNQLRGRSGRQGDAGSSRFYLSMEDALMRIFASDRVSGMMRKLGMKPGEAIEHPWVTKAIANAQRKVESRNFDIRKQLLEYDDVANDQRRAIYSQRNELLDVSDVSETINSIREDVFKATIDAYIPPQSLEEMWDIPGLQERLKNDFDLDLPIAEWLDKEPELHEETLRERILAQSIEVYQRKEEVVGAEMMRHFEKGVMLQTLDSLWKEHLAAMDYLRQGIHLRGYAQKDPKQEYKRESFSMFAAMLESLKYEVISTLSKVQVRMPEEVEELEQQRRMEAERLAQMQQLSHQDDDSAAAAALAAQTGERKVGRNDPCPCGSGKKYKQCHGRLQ

SMILES	Percent Effect [1]	Percent Effect [2]	Percent Effect [3]	Percent Effect [4]	Percent Effect (Trypanosoma cruzi)	Percent Effect [5]	Percent Effect [6]	Percent Effect (Homo sapiens)	Percent Effect [7]	Percent Effect [8]	Percent Effect [9]
Cc1cccc(CCC(=O)N2CCOCC2c2c(C)n[nH]c2C)c1 (configuration not stated)	-3.35%	-5.48%	-2.62%	6.45%	-3.33%	-2.73%	-2.84%	9.04%	-3.23%	-7.5%	-2.99%
COCCCNC(=O)CN(C)C(=O)c1cc(C)sc1C	-3.23%	-359%	0.833%	1.88%	-4.55%	-1.66%	4.67%	14.8%	5.94%	15.8%	-1.76%
Cc1cc(CNC2CCCN(c3cccnn3)C2)no1 (configuration not stated)	-0.548%	-2.6%	-12.2%	5.49%	0.885%	-5.52%	15.5%	18.9%	5.38%	13.6%	-2.81%
Cc1nccnc1CN1CCC2(CCCN(C3CCOCC3)C2=O)C1 (configuration not stated)	-2.05%	-2.74%	-4.08%	1.19%	2.98%	-2.79%	12.8%	13.9%	5.21%	6.17%	0.026%
O=C(C1CCC1)N1CCCC1c1nnc2n1CCCCC2 (configuration not stated)	-0.546%	13.5%	-1.97%	-4.28%	2.34%	33.3%	9.89%	27.9%	11.9%	15.8%	2.32%
COc1ccccc1CC1CCCN(CC(=O)N2CCOCC2)C1 (configuration not stated)	-0.695%	-7.79%	1.77%	6.99%	1.08%	2.32%	-1.54%	2.85%	-1.91%	0%	-10%
CC(C)c1nnc(CN2CCCC2Cn2cncn2)o1 (configuration not stated)	-4.03%	18.2%	-9.21%	3.1%	5.99%	3.92%	10.3%	-4.77%	6.8%	24.4%	-9.98%
CCCS(=O)(=O)N1CCC2(CN(c3cnn(C)c3)C(=O)CN2C)C1 (configuration not stated)	1.02%	10.8%	5.11%	-11.2%	-4.69%	0.833%	20.4%	6.16%	6.93%	8.54%	1.55%
CCN(CC)c1ccc(NS(=O)(=O)c2cncc(F)c2)cn1	1.55%	13.7%	2.14%	7.06%	3.57%	-5.99%	4.71%	-23.6%	6.25%	11.1%	-6.32%
O=C(c1cc(C2CC2)[nH]n1)N1CCN(Cc2ccsc2)CC1	-5.68%	21.6%	-3.2%	10.8%	10.7%	1.66%	14%	9.93%	7.92%	23.2%	-1.29%
CC(C)c1csc(C2CCCN(C(=O)Cn3ccccc3=O)C2)n1 (configuration not stated)	-2.92%	2.63%	1.07%	-4.27%	8.27%	-1.92%	3.68%	10.9%	0.49%	9.76%	-9.15%
CC(C)NC(=O)Nc1ccc(CS(=O)(=O)C(C)(C)C)cc1	-3.43%	2.63%	7.37%	5.76%	-2.82%	-2.37%	23.1%	7.3%	2.13%	10.4%	-2.88%
Cc1ccc(C(NC(=O)[C@H]2CC[C@@H](O)CC2)c2cccnc2)cc1C (some centres not stated)	-7.06%	5.33%	2.02%	2.58%	-1.07%	4.17%	8.2%	-9.12%	0.546%	8.64%	-6.38%
CC(C(=O)NCc1ccnc(N2CCCC2)c1)n1cncn1 (configuration not stated)	-3.9%	15.8%	-4.58%	-5.93%	-5.45%	3.45%	7.18%	26.8%	3.43%	0%	-11.3%
Cc1ccc(S(=O)(=O)NC(=O)c2cccc3c2OCCO3)c(C)c1	-2.98%	-5.48%	7.47%	-1.04%	-3.33%	4.54%	9.94%	5.47%	-10.8%	-12.5%	-2.7%
Cc1nn(C)c(C)c1C1CCCN1C(=O)c1cnc2n[nH]c(C)c2c1 (configuration not stated)	-5.23%	16.2%	-5.44%	13.8%	5.66%	0.554%	0%	9.61%	4.95%	18.3%	-3.42%
O=C(NCCc1ccn(-c2ccccc2)n1)N1CCC1	-2.79%	15.6%	-0.615%	-16.6%	1.67%	-2.32%	25.5%	4.57%	5.71%	25.9%	-20.8%
CN1C(=O)C[C@@H]2[C@@H]1CCN2C(=O)c1ccc[nH]1	-5.79%	-2.74%	1.46%	3.04%	-1.59%	-3.99%	10.7%	17.1%	1.04%	6.17%	0.233%
CCc1cc(N2CCSCC2)n2nc(C)c(C)c2n1	-2.37%	5.33%	2.1%	4.26%	-4.97%	1.04%	26.7%	15.8%	-2.73%	6.17%	-6.13%
CCn1cc(CN2C[C@@H]3CCCN3C[C@@H]2CCSC)c(C)n1	-1.75%	5.33%	8.44%	4.09%	-4.53%	2.1%	8.37%	3.9%	3.19%	6.41%	0.13%
O=C(CS(=O)(=O)c1ccccc1Cl)NC1CCCCNC1=O (configuration not stated)	-6.72%	13%	-4.35%	4.43%	2.43%	-1.78%	6.93%	-3.42%	2.91%	14.6%	-2.31%
Cc1c(C)n(Cc2ccncc2)c2nc3c(c(N)c12)CCCCC3	-2.06%	6.67%	9.29%	1.27%	9.43%	-1.94%	15.3%	43.7%	3.17%	12.8%	-10.9%
